The source of these data is PMC7862700, “An all-to-all approach to the identification of sequence-specific readers for epigenetic DNA modifications on cytosine”.

Holding throughout (test): DAPPL (digital affinity profiling via proximity ligation, sequencing); 10 mM Tris-HCl pH 7.5, 50 mM NaCl, 1 mM DTT, 4% glycerol, room temperature, 30 min; GST-TFs on glutathione beads, 16-mer random dsDNA library, 0.1% formaldehyde crosslink after washing; high values mean tight binding
Conditions in all cases: protein: recombinant; tags: N-terminal GST; dsDNA, one strand shown

One experiment has as its target T1, FLI1 (Homo sapiens, UniProt Q01543 1-452).
T1 sequence: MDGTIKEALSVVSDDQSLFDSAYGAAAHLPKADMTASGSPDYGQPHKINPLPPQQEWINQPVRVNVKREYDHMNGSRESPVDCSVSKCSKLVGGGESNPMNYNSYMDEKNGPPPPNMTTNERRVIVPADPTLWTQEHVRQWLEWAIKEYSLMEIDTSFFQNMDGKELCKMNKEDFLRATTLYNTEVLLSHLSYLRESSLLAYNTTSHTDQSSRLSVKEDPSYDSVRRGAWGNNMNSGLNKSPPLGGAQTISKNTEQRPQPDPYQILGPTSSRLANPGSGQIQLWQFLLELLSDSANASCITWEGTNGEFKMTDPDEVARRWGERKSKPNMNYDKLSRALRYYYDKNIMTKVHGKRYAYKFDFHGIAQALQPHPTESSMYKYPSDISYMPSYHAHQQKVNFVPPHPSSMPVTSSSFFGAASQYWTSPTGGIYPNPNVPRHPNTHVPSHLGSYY
The procedure, abridged: (§1)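 Human transcription factors carrying a GST fusion were produced in yeast, bound to glutathione beads, tagged with DNA barcodes and pooled together with a tag-only sample. Each pool was held with 200 nmole of a random double-stranded 16-mer DNA library in Tris/NaCl/DTT/glycerol buffer for 30 min at room temperature, then washed, crosslinked in 0.1% formaldehyde, proximity-ligated with BsaI/T4 ligase (1 h, 37 °C), PCR-amplified and sequenced on an Illumina NextSeq500. Binding signal is the read frequency of each hexamer for a given factor divided by its frequency in the tag-only sample.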

The target in another experiment is T2, ELK1 (Homo sapiens, UniProt P19419 1-428).
T2 sequence: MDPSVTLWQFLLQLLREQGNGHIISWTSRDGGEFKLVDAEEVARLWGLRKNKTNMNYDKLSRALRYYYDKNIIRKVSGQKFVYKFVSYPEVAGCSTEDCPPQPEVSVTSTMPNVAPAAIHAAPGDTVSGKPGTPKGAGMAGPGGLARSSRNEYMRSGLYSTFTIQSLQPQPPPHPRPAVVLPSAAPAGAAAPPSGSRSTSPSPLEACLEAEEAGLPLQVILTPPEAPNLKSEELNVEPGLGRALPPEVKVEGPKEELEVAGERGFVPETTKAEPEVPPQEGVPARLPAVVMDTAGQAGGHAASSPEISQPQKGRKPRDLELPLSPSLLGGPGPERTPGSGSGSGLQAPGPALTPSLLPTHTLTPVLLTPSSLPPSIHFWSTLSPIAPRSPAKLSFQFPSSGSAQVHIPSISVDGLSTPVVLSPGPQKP
The procedure, abridged: as §1

The next experiment deals with T3, GABPA (Homo sapiens, UniProt Q06546 1-454).
T3 sequence: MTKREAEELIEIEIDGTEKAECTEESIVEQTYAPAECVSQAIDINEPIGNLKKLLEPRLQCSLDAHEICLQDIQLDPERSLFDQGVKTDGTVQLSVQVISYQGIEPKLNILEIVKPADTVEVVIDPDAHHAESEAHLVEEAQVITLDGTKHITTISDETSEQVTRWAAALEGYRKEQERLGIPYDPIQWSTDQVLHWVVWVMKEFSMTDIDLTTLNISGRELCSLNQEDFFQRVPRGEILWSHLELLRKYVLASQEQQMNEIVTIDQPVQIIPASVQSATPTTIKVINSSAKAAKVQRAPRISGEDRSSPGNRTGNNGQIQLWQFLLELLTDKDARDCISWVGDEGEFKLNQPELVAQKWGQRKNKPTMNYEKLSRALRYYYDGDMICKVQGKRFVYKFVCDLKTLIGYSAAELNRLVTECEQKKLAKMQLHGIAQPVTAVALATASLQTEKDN
The procedure, abridged: as §1

The target of another experiment is T4, ERG (Homo sapiens, UniProt P11308 1-479).
T4 sequence: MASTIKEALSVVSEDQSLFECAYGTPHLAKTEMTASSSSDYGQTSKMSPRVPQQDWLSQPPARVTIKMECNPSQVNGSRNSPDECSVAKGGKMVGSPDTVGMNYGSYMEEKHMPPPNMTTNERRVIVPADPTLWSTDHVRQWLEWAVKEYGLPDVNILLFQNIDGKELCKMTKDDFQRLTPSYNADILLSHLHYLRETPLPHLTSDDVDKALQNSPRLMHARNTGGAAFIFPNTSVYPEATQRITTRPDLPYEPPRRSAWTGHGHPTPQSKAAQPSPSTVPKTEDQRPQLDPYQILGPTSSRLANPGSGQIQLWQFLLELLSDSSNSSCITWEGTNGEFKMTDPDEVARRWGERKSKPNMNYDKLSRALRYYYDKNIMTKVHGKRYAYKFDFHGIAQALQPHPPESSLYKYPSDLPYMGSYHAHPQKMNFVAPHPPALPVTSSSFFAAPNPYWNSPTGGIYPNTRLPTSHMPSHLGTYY
The procedure, abridged: as §1

Another experiment has as its target ELF1 (Homo sapiens, UniProt P32519 1-619). In short, it runs like this: as §1
The next experiment addresses T5, EHF (Homo sapiens, UniProt Q9NZC4 1-300).
T5 sequence: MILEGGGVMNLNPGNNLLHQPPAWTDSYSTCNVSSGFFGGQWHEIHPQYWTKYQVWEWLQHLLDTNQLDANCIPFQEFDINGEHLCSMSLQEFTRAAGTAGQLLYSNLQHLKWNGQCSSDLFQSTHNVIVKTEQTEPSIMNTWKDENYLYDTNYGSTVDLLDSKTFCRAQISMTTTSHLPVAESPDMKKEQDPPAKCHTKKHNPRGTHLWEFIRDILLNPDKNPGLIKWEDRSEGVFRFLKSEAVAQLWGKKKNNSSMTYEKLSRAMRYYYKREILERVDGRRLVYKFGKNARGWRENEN
The procedure, abridged: as §1

In a further experiment the target is SPI1 (Homo sapiens, UniProt P17947 1-270). The procedure, abridged:
as §1

The next experiment addresses SPIB (Homo sapiens, UniProt Q01892 1-262). In short, it runs like this: as §1
The next experiment addresses T6, ELK3 (Homo sapiens, UniProt P41970 1-407).
T6 sequence: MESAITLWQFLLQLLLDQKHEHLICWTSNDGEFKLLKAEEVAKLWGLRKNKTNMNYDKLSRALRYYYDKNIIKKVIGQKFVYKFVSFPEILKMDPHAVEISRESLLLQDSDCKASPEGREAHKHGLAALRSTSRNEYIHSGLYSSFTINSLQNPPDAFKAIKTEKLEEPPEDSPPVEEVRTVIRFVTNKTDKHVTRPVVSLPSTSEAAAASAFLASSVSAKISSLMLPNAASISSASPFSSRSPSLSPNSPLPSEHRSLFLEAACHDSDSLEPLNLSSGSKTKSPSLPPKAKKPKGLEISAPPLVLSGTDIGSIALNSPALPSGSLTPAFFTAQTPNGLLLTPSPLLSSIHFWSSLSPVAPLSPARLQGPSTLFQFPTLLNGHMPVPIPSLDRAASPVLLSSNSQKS
In short, it runs like this: as §1

Sequence of SPIB (Q01892 whole entry): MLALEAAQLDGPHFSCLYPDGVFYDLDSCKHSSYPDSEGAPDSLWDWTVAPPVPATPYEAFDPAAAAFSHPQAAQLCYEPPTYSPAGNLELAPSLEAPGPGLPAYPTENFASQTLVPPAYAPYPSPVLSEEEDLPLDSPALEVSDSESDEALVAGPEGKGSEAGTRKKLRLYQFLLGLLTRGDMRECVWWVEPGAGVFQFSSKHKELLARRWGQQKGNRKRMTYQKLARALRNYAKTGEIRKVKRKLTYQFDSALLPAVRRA
Sequence of ELF1 (P32519 whole entry): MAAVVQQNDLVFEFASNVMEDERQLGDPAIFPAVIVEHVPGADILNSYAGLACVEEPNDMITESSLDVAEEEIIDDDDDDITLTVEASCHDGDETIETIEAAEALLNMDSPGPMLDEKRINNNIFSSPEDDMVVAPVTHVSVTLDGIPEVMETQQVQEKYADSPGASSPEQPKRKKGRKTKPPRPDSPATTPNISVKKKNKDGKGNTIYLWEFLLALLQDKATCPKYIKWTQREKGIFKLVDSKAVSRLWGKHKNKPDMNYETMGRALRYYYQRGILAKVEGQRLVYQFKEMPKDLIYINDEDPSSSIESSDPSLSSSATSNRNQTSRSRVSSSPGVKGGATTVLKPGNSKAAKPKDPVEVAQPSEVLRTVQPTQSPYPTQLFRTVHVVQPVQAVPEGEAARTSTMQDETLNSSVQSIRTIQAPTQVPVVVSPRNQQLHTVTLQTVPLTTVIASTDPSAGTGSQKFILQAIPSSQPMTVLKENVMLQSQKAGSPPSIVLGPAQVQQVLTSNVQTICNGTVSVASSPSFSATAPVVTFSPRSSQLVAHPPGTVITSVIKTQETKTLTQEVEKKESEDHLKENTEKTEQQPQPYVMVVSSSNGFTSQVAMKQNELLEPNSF

Take TCTGAA: the binding signal with FLI1 is 1.11 fold enrichment (6-mer frequency, TF over GST control); with ELK1, 1.22 fold enrichment (6-mer frequency, TF over GST control); in the experiment with GABPA it was 1.13 fold enrichment (6-mer frequency, TF over GST control); in the experiment with ERG it was 1.15 fold enrichment (6-mer frequency, TF over GST control); with ELF1, 1.18 fold enrichment (6-mer frequency, TF over GST control); with EHF, 1.18 fold enrichment (6-mer frequency, TF over GST control). Besides, the binding signal was 1.18 fold enrichment (6-mer frequency, TF over GST control) with SPI1; 1.26 fold enrichment (6-mer frequency, TF over GST control) in the experiment with SPIB; 1.17 fold enrichment (6-mer frequency, TF over GST control) with ELK3.

For GATTCA, the binding signal with FLI1 was 1.11 fold enrichment (6-mer frequency, TF over GST control); with ELK1 it was 1.15 fold enrichment (6-mer frequency, TF over GST control); in the experiment with GABPA, 1.17 fold enrichment (6-mer frequency, TF over GST control); with ERG, 1.11 fold enrichment (6-mer frequency, TF over GST control); in the experiment with ELF1, 1.17 fold enrichment (6-mer frequency, TF over GST control); with EHF, 1.18 fold enrichment (6-mer frequency, TF over GST control). Also, the binding signal with SPI1 is 1.16 fold enrichment (6-mer frequency, TF over GST control); with SPIB, 1.04 fold enrichment (6-mer frequency, TF over GST control); in the experiment with ELK3, 1.1 fold enrichment (6-mer frequency, TF over GST control).

Regarding AATAAT, the binding signal with FLI1 is 1.23 fold enrichment (6-mer frequency, TF over GST control); in the experiment with ELK1, 1.24 fold enrichment (6-mer frequency, TF over GST control); with GABPA, 1.31 fold enrichment (6-mer frequency, TF over GST control); with ERG, 1.33 fold enrichment (6-mer frequency, TF over GST control); in the experiment with ELF1, 1.28 fold enrichment (6-mer frequency, TF over GST control); with EHF, 1.36 fold enrichment (6-mer frequency, TF over GST control). In addition, the binding signal in the experiment with SPI1 is 1.24 fold enrichment (6-mer frequency, TF over GST control); with SPIB, 1.32 fold enrichment (6-mer frequency, TF over GST control); with ELK3, 1.39 fold enrichment (6-mer frequency, TF over GST control).

For the sequence AACGCT, the binding signal in the experiment with FLI1 was 1.16 fold enrichment (6-mer frequency, TF over GST control); with ELK1, 1.22 fold enrichment (6-mer frequency, TF over GST control); with GABPA, 1.22 fold enrichment (6-mer frequency, TF over GST control); with ERG, 1.19 fold enrichment (6-mer frequency, TF over GST control); in the experiment with ELF1 it was 1.27 fold enrichment (6-mer frequency, TF over GST control); with EHF, 1.23 fold enrichment (6-mer frequency, TF over GST control). For the same sequence, the binding signal is 1.17 fold enrichment (6-mer frequency, TF over GST control) with SPI1; 1.21 fold enrichment (6-mer frequency, TF over GST control) with SPIB; 1.2 fold enrichment (6-mer frequency, TF over GST control) with ELK3.

As to TGCTGG, the binding signal with FLI1 is 1.08 fold enrichment (6-mer frequency, TF over GST control); with ELK1 it was 1.09 fold enrichment (6-mer frequency, TF over GST control); with GABPA, 1.08 fold enrichment (6-mer frequency, TF over GST control); with ERG, 1.01 fold enrichment (6-mer frequency, TF over GST control); in the experiment with ELF1 it was 1.11 fold enrichment (6-mer frequency, TF over GST control); in the experiment with EHF it was 1.11 fold enrichment (6-mer frequency, TF over GST control). Besides, the binding signal was 1.19 fold enrichment (6-mer frequency, TF over GST control) with SPI1; 1.1 fold enrichment (6-mer frequency, TF over GST control) in the experiment with SPIB; 1.14 fold enrichment (6-mer frequency, TF over GST control) with ELK3.

As to TTCTCA, the binding signal was 1.36 fold enrichment (6-mer frequency, TF over GST control) with FLI1; 1.31 fold enrichment (6-mer frequency, TF over GST control) in the experiment with ELK1; 1.33 fold enrichment (6-mer frequency, TF over GST control) with GABPA; 1.26 fold enrichment (6-mer frequency, TF over GST control) with ERG; 1.29 fold enrichment (6-mer frequency, TF over GST control) with ELF1; 1.19 fold enrichment (6-mer frequency, TF over GST control) in the experiment with EHF. The binding signal in the experiment with SPI1 was 1.32 fold enrichment (6-mer frequency, TF over GST control); with SPIB, 1.31 fold enrichment (6-mer frequency, TF over GST control); with ELK3, 1.27 fold enrichment (6-mer frequency, TF over GST control).

CTGGTT: the binding signal with FLI1 is 1.36 fold enrichment (6-mer frequency, TF over GST control); with ELK1 it was 1.3 fold enrichment (6-mer frequency, TF over GST control); with GABPA, 1.2 fold enrichment (6-mer frequency, TF over GST control); with ERG it was 1.31 fold enrichment (6-mer frequency, TF over GST control); with ELF1 it was 1.31 fold enrichment (6-mer frequency, TF over GST control); in the experiment with EHF, 1.18 fold enrichment (6-mer frequency, TF over GST control). The binding signal with SPI1 is 1.45 fold enrichment (6-mer frequency, TF over GST control); with SPIB, 1.24 fold enrichment (6-mer frequency, TF over GST control); in the experiment with ELK3, 1.21 fold enrichment (6-mer frequency, TF over GST control).
